The nature of test [1]: qHTS Screen of the MIPE 4.0 Collection Against Ewings Sarcoma (RDES) (AID 1259252). Further: nearly all actives have a fitted effect of over 35% in size. Further: potency means the concentration at half of the fitted maximal effect. A digest of the protocol: (§1)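 Dose series incubated 48 h with cells in RPMI plus 5% FBS, glutamine and penicillin/streptomycin; cell viability then quantified via CellTiter-Glo.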
A short description of test [2]: qHTS Screen of the MIPE 4.0 Collection Against Ewings Sarcoma (TC71) (AID 1259253). Further: nearly all actives have a fitted effect of over 40% in size. Further: potency means the concentration at half of the fitted maximal effect. A digest of the protocol:
as §1
(In general: qHTS replaces the single test concentration by a dilution series.)

A short description of test [3]: qHTS Screen of the MIPE 4.0 Collection Against Ewings Sarcoma (EW8) (AID 1259255). Further: nearly all actives have a fitted effect of over 35% in size. Further: potency means the concentration at half of the fitted maximal effect. The method in brief: as §1
A short description of test [4]: qHTS Screen of the MIPE 4.0 Collection Against Ewings Sarcoma (TC32) (AID 1259256). Further: nearly all actives have a fitted effect of over 45% in size. Further: potency means the concentration at half of the fitted maximal effect. A digest of the protocol:
as §1

A short description of test [5]: Identifying Small Molecule Inhibitors of Pancreatic Cancer Stem Cells (SN12C, Adherent) (AID 1259358).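 Further: cell survival measured after 48 h of compound exposure.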 Further: potency means the concentration at half of the fitted maximal effect. A digest of the protocol: (§2)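 Endpoint: ATP-based luminescence, 48 h drug exposure. Bortezomib at 9.2 uM final as full-kill control; DMSO vehicle as negative control; activity normalized between vehicle and cell-free wells.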
Test [6] is described as follows: Identifying Small Molecule Inhibitors of Pancreatic Cancer Stem Cells (Panc1, Spheroid) (AID 1259359).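 Further: potency means the concentration at half of the fitted maximal effect; compound exposure lasted 48 h before reading.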 The method in brief:
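After a 4 h attachment period, compounds were pinned into wells and cultures held 48 h under standard incubator conditions. Viability was then measured as CellTiter-Glo luminescence following 10 min at room temperature.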

A short description of test [7]: Identifying Small Molecule Inhibitors of Pancreatic Cancer Stem Cells (SN12C, Spheroid) (AID 1259360). Further: potency means the concentration at half of the fitted maximal effect. As to conditions: Potency: SN12C spheroid viability. A digest of the protocol: (§3)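 Spheroids grown 14 days in stem cell media on nonadherent hydrogel before screening; cells attached 4 h, then compound exposure 48 h at 37C, 5% CO2. CellTiter-Glo luminescence normalized to DMSO (no inhibition) and no-cell wells (full inhibition).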

Test [8] is described as follows: P-glycoprotein substrates identified in KB-8-5-11 adenocarcinoma cell line, qHTS therapeutic library screen (AID 1346987). Further: nearly all actives have a fitted effect of over 65% in size. Further: potency means the concentration at half of the fitted maximal effect. The method in brief: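 P-gp-mediated resistance screen: KB-8-5-11 cells treated 72 h with compounds in dose-response. CellTiter-Glo viability.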
Test [9] in a line: NS1 protein of Zika virus - qHTS assay to identify small molecule inhibitors in human HEK 293 cells (AID 1347053). Further: nearly all actives have a fitted effect of over 55% in size. Further: potency means the concentration at half of the fitted maximal effect. A digest of the protocol: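 HEK 293 cells pretreated with compound for 1 h, then infected with ZIKV MR766 (MOI 0.5) for 24 h at 37 C. NS1 detected by TR-FRET with two anti-NS1 antibodies; normalized to uninfected (0%) and infected (100%) wells.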
Test [10] is described as follows: Identifying Small Molecule Inhibitors of Pancreatic Cancer Stem Cells (A278, Adherent) (AID 1259361). Further: nearly all actives have a fitted effect of over 35% in size. The method in brief:
as §2

A short description of test [11]: Identifying Small Molecule Inhibitors of Pancreatic Cancer Stem Cells (A2780, Spheroid) (AID 1259357). Further: potency means the concentration at half of the fitted maximal effect.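 Further: spheroids pre-formed over 14 days in stem cell medium on hydrogel; compound exposure lasted 48 h before the ATP luminescence read.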 As to conditions: Potency: A2780 spheroid viability. A digest of the protocol:
as §3

Test [12] in a line: P-glycoprotein substrates identified in KB-3-1 adenocarcinoma cell line, qHTS therapeutic library screen (AID 1346986). Further: nearly all actives have a fitted effect of over 60% in size.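 Further: potency means the concentration at half of the fitted maximal effect; potency is for cytotoxicity meaning loss of cell viability.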 A digest of the protocol:
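Compounds were tested in dose-response against KB-3-1 and KB-8-5-11 cells at 37 degree C for 72 h, and viability was measured by luminescence. AC50 values came from curve fitting with class-based activity calls.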

The nature of test [13]: Identifying Small Molecule Inhibitors of Pancreatic Cancer Stem Cells (Panc1, Adherent) (AID 1259362). Further: potency means the concentration at half of the fitted maximal effect. As to conditions: Potency: viability. A digest of the protocol:
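Pre-formed 14-day tumor spheroids or adherent cells dosed and incubated 48 h, 37C, 5% CO2. Viability assessed by CellTiter-Glo.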

The structures appear in SMILES notation. Where “and” joins values, the source holds several entries; their conditions need not be identical. Identical values can stand only once. Records with an inconclusive call do not appear. Calls of active or inactive are those of the source. The call rests on the fitted dose curve; in most records, active means well fitted curve in the direction sought with a large enough effect; inconclusive means small, poorly fitted or top-dose-only effect, or another doubt; inactive means no such curve, though single readings can be large; an effect the other way counts as inactive or inconclusive.

As to `CC(NCc1ccc2c(c1)nc(NC(=O)c1ccc(-c3cn[nH]c3)s1)n2CC(C)(C)O)C(C)(C)C` (stereo unspecified), the Potency was 0.469 µM (active) in test [1]; 332 nM (active) in test [2]; 469 nM (active) in test [3]; 0.372 µM (active) in test [4]; 296 nM (active) in [5]; 166 nM (active) in test [6]. The Potency in test [7] was 0.469 µM (active); in test [8] it was 4.18 µM (active); in test [9], 4.69 µM (active).
`Cc1ccc(-c2ncn(-c3ccc(Nc4nccc(-c5cccc(N6CCOCC6)c5)n4)cc3)n2)cn1`: the Potency in [1] is 0.0743 µM (active); in test [2] it was 118 nM (active); in test [3] it was 93.5 nM (active); in [4], 0.0526 µM (active); in test [5] it was 59 nM (active); in test [7], 0.059 µM (active). The Potency in [8] was 1.05 µM (active); in test [9], 3.72 µM (active). The IC50 (viability decrease) in test [10] was 0.0743 µM (active).
Regarding `CC1(C)CCC(c2ccc(Cl)cc2)=C(CN2CCN(c3ccc(C(=O)NS(=O)(=O)c4ccc(N[C@H](CCN5CCOCC5)CSc5ccccc5)c(S(=O)(=O)C(F)(F)F)c4)cc3)CC2)C1`, the Potency was 26.4 µM (active) in [1]; 18700 nM (active) in test [2]; 29600 nM (active) in test [3]; 5.26 µM (active) in test [4]; 20.9 µM (active) in test [11]; 16.6 µM (active) in [7]. Besides, in test [10], the IC50 (viability decrease) is 23.5 µM (active). Besides, the Potency result in [9] is “inactive”.
In the case of `COc1cccc2nc(-c3cccs3)nc(NN3C(=O)C=C(C)C3=O)c12`, the Potency in [1] was 2.96 µM (active); in [2] it was 743 nM (active); in test [3] it was 469 nM (active); in [4], 1.87 µM (active); in test [11] it was 0.662 µM (active); in test [7], 20.9 µM (active). Further, the Potency is 469 nM (active) and 1.64 µM (active) in test [8]; 3.72 µM (active) in test [9]. Further, in test [10], the IC50 (viability decrease) was 0.469 µM (active).
Consider `Cc1cc(Nc2cc(NC(=O)c3c(Cl)cccc3Cl)ccn2)nc(N)n1`, for which the Potency is 0.332 µM (active) in [1]; 148 nM (active) in test [2]; 187 nM (active) in test [3]; 0.264 µM (active) in test [4]; 20.9 µM (active) in test [11]; 326 nM (active) in [12]. Moreover, the Potency in test [9] is 2.35 µM (active).
As for `Cc1cnc(Nc2ccc(F)cc2Cl)nc1-c1c[nH]c(C(=O)N[C@H](CO)c2cccc(Cl)c2)c1`, the Potency in test [1] was 20.9 µM (active); in test [2] it was 18700 nM (active); in test [3], 20900 nM (active); in [4], 23.5 µM (active); in [5], 13200 nM (active); in [7], 23.5 µM (active). Further, the figures for the Potency in test [13] and in test [8] were 18.7 µM (active) and 23.5 µM (active), respectively. For the same molecule, in test [10], the IC50 (viability decrease) was 11.8 µM (active).
For `CCCCCN(CCC12CC3CC(CC(C3)C1)C2)C(=O)NCCCc1ccncc1`, the Potency in test [1] was 16.6 µM (active); in [2], 18700 nM (active); in [3], 18700 nM (active); in [4] it was 14.8 µM (active); in test [8], 16.4 µM (active). Besides, the Potency result in test [5], in [7] and in [9] was “inactive” throughout.
Turning to `CC(C)C[C@H](NC(=O)CNC(=O)c1cc(Cl)ccc1Cl)B(O)O`, the Potency was 0.264 µM (active) in [1]; 332 nM (active) in test [2]; 148 nM (active) in [3]; 0.469 µM (active) in test [4]; 132 nM (active) in test [5]; 93.5 nM (active) in test [6]. For the same molecule, the results for the Potency in test [7], in test [8] and in test [9] were 0.0833 µM (active), 1.32 µM (active) and 0.418 µM (active), respectively. In addition, the IC50 (viability decrease) in [10] was 0.0166 µM (active).
In the case of `COc1ccc(C=Cc2cc(OC)c(OC)c(OC)c2)cc1O`, the Potency entry in test [1], in test [2], in test [3], in test [4] and in test [9] was “inactive” in each case. Also, the Potency in test [5] was 2.6 nM (active); in test [7] it was 2.09 µM (active); in test [8], 0.001 µM (active). Moreover, in test [10], the IC50 (viability decrease) was 0.0017 µM (active).
With `CC(C)(C)c1cc(NC(=O)Nc2ccc(-c3cn4c(n3)sc3cc(OCCN5CCOCC5)ccc34)cc2)no1`, the Potency entry in [1], in test [2], in test [3], in [4], in test [5] and in [8] was “inactive” throughout. For the same molecule, in test [9], the Potency entry was “inactive”. Further, the IC50 (viability decrease) in test [10] is 10.5 µM (active).
Regarding `O=C(C=Cc1cccnc1)NCCCCC1CCN(C(=O)c2ccccc2)CC1`, the Potency in test [1] is 0.0042 µM (active); in test [2], 4.2 nM (active); in test [3], 7.4 nM (active); in test [4], 0.0042 µM (active); in test [7] it was 0.0021 µM (active); in [8], 0.0166 µM (active). Besides, the Potency result in test [11] and in test [9] was “inactive” each time. In addition, the IC50 (viability decrease) result in [10] is “inactive”.
In the case of `COc1cc2ncn(-c3cc(OCc4ccccc4C(F)(F)F)c(C(N)=O)s3)c2cc1OC`, the Potency in test [1] was 4.18 µM (active); in [2], 1480 nM (active); in [3], 1320 nM (active); in [4], 1.32 µM (active); in test [5], 1050 nM (active); in [8] it was 0.935 µM (active). Besides, in test [7], the Potency result is “inactive”. The IC50 (viability decrease) in test [10] was 1.48 µM (active).
Take `O=C(c1ccc(Nc2nccc(-c3cc4ccccc4s3)n2)cc1)N1CCC(N2CCCC2)CC1`: the Potency is 18.7 µM (active) in test [1]; 18700 nM (active) in test [2]; 20900 nM (active) in [3]; 20.9 µM (active) in test [4]; 26400 nM (active) in test [5]; 23.5 µM (active) in [7]. Besides, the Potency in test [12] is 6510 nM (active); in [8] it was 8.33 µM (active) and 16.4 µM (active) and 20.6 µM (active); in test [9] it was 6.62 µM (active). Moreover, in test [10], the IC50 (viability decrease) is 18.7 µM (active).
Regarding `COc1cc(C(C)C)c2c(c1)S(=O)(=O)N(COc1cc(=O)n3cccc(OCCN4CCCCC4)c3n1)C2=O`, the Potency in test [1] was 10.5 µM (active); in test [2] it was 18700 nM (active); in [3] it was 26400 nM (active); in test [4], 20.9 µM (active). Moreover, the Potency result in test [5], in test [7], in test [12] and in test [8] was “inactive” throughout.
As for `C[C@@]12O[C@@H](C[C@]1(O)CO)n1c3ccccc3c3c4c(c5c6ccccc6n2c5c31)CNC4=O`, the Potency in test [1] was 1.18 µM (active); in test [2], 590 nM (active); in test [3], 296 nM (active); in test [4] it was 0.332 µM (active); in test [11], 23.5 µM (active); in test [7] it was 23.5 µM (active). Besides, the Potency was 206 nM (active) in test [12]; 2.35 µM (active) and 1.46 µM (active) in test [8]; 2.64 µM (active) in [9]. The IC50 (viability decrease) in test [10] is 1.66 µM (active).

The record behind these values is PubChem BioAssay (NCATS).
